# About 83,000 compounds went through this panel and 20% of them were active in at least one assay; those are over-represented in the sample as a whole.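 Step 1: grow cells in 96-well plates. Step 2: add test compound at a single concentration. Step 3: incubate 48 h. Step 4: record percent growth.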 A number with no mark means an inactive call. Calls of active or inactive are those of the source. How the source made its calls: active means growth percent below 10; inactive means the rest.
# System: 786-0 renal
# Assay: NCI-60 one-dose screen, 48 h (100 = growth as untreated, 0 = no growth, -100 = all killed)
# Conditions: 10 µM unless noted
row,SMILES,growth
1,Fc1ccc(C2=NN(c3ccccc3)C(c3sc(N(CCCl)CCCl)nc3Cl)C2)cc1 (stereo not given),92.2%
2,CC[C@H](C)[C@H](NC(=O)Nc1ccccc1)C(=O)N(C)[C@H](C[C@@H](OC(C)=O)c1nc(C(=O)N[C@@H](Cc2ccccc2)C[C@H](C)C(=O)OC)cs1)C(C)C,18.1%
3,c1ccc(CCN2CCCCC2Cc2ccccc2)cc1 (stereo not given),102%
4,CC(=O)O[C@H]1CCC2(C)C(=CCC3C2CCC2(C)/C(=N/OC(=O)c4ccc(N(CCCl)CCCl)cc4)CCC32)C1 (stereo not given in full),47.6%
5,O=C(N/N=C/c1ccc(N(CCCl)CCCl)cc1)c1cc(=O)[nH]c(=O)[nH]1,83.2%
6,O=[As]c1ccc(C(=O)c2ccc(Oc3ccccc3)cc2)cc1 (stereo not given),-99.6% (active)
7,O=[N+]([O-])c1cc([N+](=O)[O-])c(Cl)c(Cl)c1Cl,12.2%
8,Cc1cc(NC(=O)NCCOc2ccc(N3C(N)=NC(N)=NC3(C)C)cc2Cl)ccc1S(=O)(=O)F,35.3%
9,COc1ccc2c(c1)NC1=C(C(=O)OC1)C2c1cc(OC)c(OC)c(OC)c1 (stereo not given),18.8%
10,C=CCc1ccc(OC(=O)Cc2ccccc2)c(OC)c1,99.2%
11,CC(C)(O)/C=C/C(=O)[C@](C)(O)[C@H]1[C@H](O)C[C@@]2(C)[C@@H]3CC=C4[C@@H](C=C(O)C(=O)C4(C)C)[C@]3(C)C(=O)C[C@]12C,-96.2% (active)
12,C[C@]12CCc3sc(-c4ccc(Cl)cc4)nc3C1=CC[C@@H]1[C@@H]2CC[C@]2(C)C(=O)CC[C@@H]12,53.4%
13,C=CCC1(CC)C(=O)NC(=S)NC1=O,108%
14,NC(Cc1ccc2c(c1)OCO2)c1ccc2c(c1)OCO2 (stereo not given),98.5%
15,O=C(CF)N(O)c1ccc(/C=C/c2ccccc2)cc1,8.73% (active)
16,COc1ccc(/C=C(/C(=O)N2CCCC2)c2cc(OC)c(OC)c(OC)c2)cc1N,24.5%
17,Nc1nc(N)c(-c2ccc(Cl)c(Cl)c2)c(/C=C/c2ccc(S(=O)(=O)F)cc2)n1,76.9%
18,Nc1c(Br)cc([N+](=O)[O-])cc1[N+](=O)[O-],105%
19,Oc1ccc(O)c2c1C1(Cl)C(Cl)=C(Cl)C2(Cl)C1(Cl)Cl,69.1%
20,CN(C)P1(N(C)C)=NP(N(C)C)(N(C)C)=NP(N(C)C)(N(C)C)=N1,101%

row,SMILES,growth
1,CCCCNCCc1ccccn1,97.6%
2,CNC(=O)Oc1cccc(OC)c1,107%
3,C=C=[CH][Sn]([c]1ccccc1)([c]1ccccc1)[c]1ccccc1,-81.2% (active)
4,NC(=O)SCC(=O)Nc1ccc([As](=O)(O)O)cc1,82.8%
5,C[C@]12CC[C@H]3[C@@H](C[C@@H]4N=C(c5ccc(O)cc5)S[C@@]45C[C@H](O)CC[C@]35C)[C@@H]1CC[C@@H]2O,8.35% (active)
6,CC1(C)N=C(N)N=C(N)N1c1ccc(CCCCc2ccc(S(=O)(=O)F)cc2)cc1,25.1%
7,Nc1c(Br)cc2c3c(cccc13)-c1ccccc1-2,94.9%
8,COc1cc2c(cc1OC)CN(C)C(C)C2 (stereo not given),101%
9,CC(C)C1c2ccc(O)cc2Oc2nc(N)c(C#N)c(N)c21 (stereo not given),96.1%
10,c1ccc2nc(OCCN3CC3)ccc2c1,84.2%
11,CC1(C)N=C(N)N=C(N)N1c1ccc(CNC(=O)Nc2ccc(S(=O)(=O)F)c(Cl)c2)c(Cl)c1,30.8%
12,c1ccc(-c2ccc3ccccc3[o+]2)cc1,106%
13,CSc1ccccc1NP1(=O)OCC(C)([N+](=O)[O-])CO1 (stereo not given),113%
14,CC1COC(=O)C1 (stereo not given),95.1%
15,C[CH2][Pb]([CH2]C)([CH2]C)[O]C(=O)COc1ccccc1,-22% (active)
16,COc1ccc(/C=C\c2cc(OC)c(OC)c(OC)c2)cc1N/C=C\C(=O)c1c[nH]c2ccccc12,20.9%
17,CCCC(C)(C)c1ccc2c(c1)OC(C)(C)[C@@H]1CC=C(C)C[C@@H]21,98.8%
18,OC1(c2ccc(Cl)cc2Cl)c2ccccc2C2=NCCN21 (stereo not given),87.9%
19,CC1(CF)NC(=O)NC1=O (stereo not given),97.6%
20,O=C(Nc1ccc(S(=O)(=O)F)cc1)Oc1ccccc1,102%

# Source: PubChem BioAssay (NCI)
